From PubChem BioAssay
The list is not random: actives were taken first. Their share in the collection is about 3.4%.
miR122 inh: miR-122 inhibition in Huh7 cells; Huh7 miR-122 Renilla luciferase sensor, 48 h; neutral wells = 0, positive control = 100; activation (reporter increase), % at 12.5 µM; 340,000 tested, 0.3% active; AID 602342;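 active = mean replicate activation score at least 90 and every replicate individually at or above 90; inconclusive = only one of the two criteria met; inactive = neither criterion met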;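 note: higher luciferase means less miR-122 activity so hits act as miR-122 inhibitors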
Wnt act: activators of Wnt/beta-catenin signaling. activation, % at 9.35 µM. 300,000 tested, 1.2% active. AID 743398. Wnt/beta-catenin reporter cell assay, activator, plate reader; in the data active = activation above about 30%, passing the limit was not always enough; inconclusive = no clear call, values can overlap the other calls;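 note: 0% = neutral control wells and 100% = positive control wells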
MITF TRPM1 HTS: MITF TRPM1 promoter activation in melanoma cells. SK-MEL-5 TRPM1-promoter luciferase, 24 h; % of positive control, neutral wells = 0. activation, % at 12.5 µM. 300,000 tested, 0.75% active;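 active = mean activation of at least 80% with every replicate also reaching 80%; inconclusive = mean reaches 80% but some replicate falls short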;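 note: 0% = neutral control wells and 100% = parthenolide positive control wells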
esBAF inh: blocks esBAF chromatin remodeling in mouse ES cells; Bmi1-luciferase knock-in reporter, 24 h; 100% = twice the neutral-well signal; reporter increase, % at 12.5 µM; 350,000 tested, 2% active; in the data active = activation above about 40%; inconclusive = no clear call, values can overlap the other calls;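 note: 0% = median of the plate's neutral control wells and 100% = double that signal; a rise in the Bmi1 reporter signal indicates esBAF inhibition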
HIV Env fusion: HIV envelope-mediated fusion inhibition; HeLa-JRFL Env/CEM21 cell fusion, luciferase; 360,000 tested, 1.1% active; inhibition, % at 12.3 µM;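 active = mean replicate inhibition score of at least 50 and every replicate individually at or above 50; inconclusive = only one of the two criteria met; inactive = mean below 50 and not all replicates reaching 50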;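 note: 0% = plate neutral controls and 100% = maraviroc near 300 nM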
* hit, by the source's call; i = inactive; ? = inconclusive; . = not tested or not shown; ! = not confirmed by another sample; [ ] = another dose, or the depositor's remark.

SMILES	miR122 inh	Wnt act	MITF TRPM1 HTS	esBAF inh	HIV Env fusion
O=C(C1CCCCC1)N1C[C@@H]2[C@H](c3ccccc31)[C@@H](CO)N2Cc1ccccc1Cl	-10.0[16.7 µM]	.	.	4.3	.
COc1ccc(Cl)cc1S(=O)(=O)N1CCN=C1C	32.4	1.2	-5.0	-3.4	34.4*
CC(C)NC(=O)N(C)C[C@H]1OCCCC[C@H](C)Oc2ccc(NC(=O)c3ccccc3)cc2C(=O)N([C@@H](C)CO)C[C@H]1C	2.9[16.7 µM]	.	.	.	8.8[16.7 µM]
CC(=O)c1ccc(NC(=O)c2ccc(C)c(Br)c2)cc1	.	69.2*	67.8	.	-97.6
CC(C)NC(=O)N(C)C[C@H]1Oc2ccc(NS(=O)(=O)c3ccc(F)cc3)cc2C(=O)N([C@H](C)CO)C[C@H]1C	6.4[16.7 µM]	.	.	0.6	.
C[C@@H]1CCCCO[C@H](CN(C)C(=O)c2ccncc2)[C@H](C)CN([C@H](C)CO)C(=O)c2cc(NC(=O)c3ccccc3)ccc2O1	-5.6[16.7 µM]	.	.	8.9	12.7[16.7 µM]
Cc1ccccc1-n1c(C)cc(/C=C(\C#N)C(=O)NCC2CCCO2)c1C (centres undefined)	2.7	8.5	61.3	36.3	-47.2
CSc1n[nH]c(-c2sccc2OCc2ccc(C)cc2)n1	-0.8	.	.	8.9	27.1
O=C(C[C@@H]1CC[C@@H]2[C@H](COC[C@H](O)CN2C(=O)c2cccnc2)O1)NCc1ccccc1	-6.2[16.7 µM]	.	.	-7.2	.
COc1ccc(OC(F)(F)F)cc1CC1(C)C(=O)Nc2ccc(S(=O)(=O)NC3CCCCC3)cc21 (centres undefined)	52.5	-4.1	.	5.9	88.0*
CCNC(=O)C[C@@H]1CC[C@@H]2[C@H](COC[C@H](O)CN2Cc2ccncc2)O1	-3.9[16.7 µM]	.	.	1.4	-9.3[16.7 µM]
CNC(=O)C[C@@H]1CC[C@@H]2[C@@H](COc3ccc(NC(=O)c4ccc(OC)cc4)cc3C(=O)N2C)O1	1.8[16.7 µM]	.	.	1.4	-3.6[16.7 µM]
COc1cc(CNCc2ccccn2)ccc1OCc1ccc(Cl)c(Cl)c1	1.4	24.8	105.1*	35.7	13.4
COc1ccc2c(c1)OC[C@H]1[C@H]2N2C(=O)CN(Cc3ccc(C)cc3)C(=O)[C@@]2(C)[C@H]1c1ccccc1	2.0	-4.6	2.8	-7.2	86.7*
CCCNC(=O)N1C[C@@H](C)[C@H](OC)CN(C)C(=O)c2ccc(NS(C)(=O)=O)cc2OC[C@H]1C	-5.2[16.7 µM]	.	.	2.0	-0.1[16.7 µM]
Cc1ccc(NC(=O)C2=NNC(=O)CC2)cc1F	.	34.5*	40.3	.	-10.6
CN1CCSc2ccc(C(=O)Nc3cc(F)ccc3F)cc21	-5.9	43.0*	96.6*	12.7	-175.3
C[C@@H]1CN([C@H](C)CO)S(=O)(=O)c2ccc(C#Cc3cccc(F)c3)cc2O[C@@H]1CN(C)C(=O)CN1CCOCC1	-2.3	-1.9	.	4.9	80.7*!
O=C(CCc1ccc(S(=O)(=O)NC2CCCCC2)cc1)N(Cc1ccccc1)Cc1ccccc1	99.3*	.	-14.7	.	.
COc1cc(C2Nc3ccccc3C(=O)N2c2ccccc2)ccc1O (centres undefined)	-1.6	9.0	19.8	19.5	.
COCCCNC(=O)Cc1ccc(S(=O)(=O)N2CCOCC2)s1	-1.9	54.6*	-1.9	1.4	-3.0
CC1CCCCN1C(=O)c1cc(-c2ccc(Cl)c(Cl)c2)on1 (centres undefined)	-7.9	.	109.4*	?	-82.7
O=C(Nc1ccccc1Cl)c1csc(-c2cccnc2)n1	.	-0.6	26.1	59.5*	-14.8
COc1ccc(NC(=O)CNCCC2=CCCCC2)cc1	-3.9	.	15.3	1.6	60.0*
CO[C@@H]1CN(C)C(=O)c2ccc(NS(C)(=O)=O)cc2OC[C@H](C)N(CC2CCOCC2)C[C@@H]1C	6.5[16.7 µM]	.	.	-1.6	11.9[16.7 µM]
SMILES	miR122 inh	Wnt act	MITF TRPM1 HTS	esBAF inh	HIV Env fusion
COc1ccc(Nc2nc(-c3ccccc3)c3ccccc3n2)cc1	.	-0.6	7.8	.	-8.3
O=C(Nc1ncccn1)c1ccc([N+](=O)[O-])cc1	.	-0.1	13.4	.	11.8
CCCCCCCCCCCCCCCC[n+]1ccc(/C=N/O)cc1	.	-9.5	-76.2	.	88.7*
CCCCOCCCNC(=O)C[C@@H]1C[C@@]2(C(=O)OC)CCCCC=C2N(Cc2ccco2)C1=O	.	-1.3	.	.	62.5*
O=C(/C=C/c1ccccc1)Nc1cccc(C(=O)NCCCCc2ccccc2)c1	-1.9	4.9	6.4	43.2*	-32.1
COc1ccc(Cl)c(-c2cc(C(=O)NCc3ccc(C(F)(F)F)cc3)[nH]n2)c1	-4.9	0.3	.	3.0	-27.5
CC(C)(C)c1csc(NC(=O)Cc2ccc(S(=O)(=O)N3CCOCC3)s2)n1	1.7	-3.9	-6.2	42.6*	-2.5
C[C@H]1CN([C@@H](C)CO)C(=O)Cc2cc(NC(=O)Nc3ccccc3)ccc2O[C@@H]1CN(C)S(=O)(=O)c1ccc(F)cc1	-2.6[16.7 µM]	.	.	2.6	30.4[16.7 µM]
COc1ccc(OCc2cc(C(=O)NCC3CCOCC3)no2)c(Cl)c1	-2.7	13.7	31.4	54.7*	-25.6
Cc1ccc(C(=O)CSc2nnc3n2CCCCC3)s1	.	21.9	45.9	64.8*	.
CC(=O)c1ccc(NC(=O)Nc2ccc3c(c2)nc(C)n3C)cc1	.	7.2	85.0*	.	-37.2
N#C/C(=C(/O)c1cccs1)c1nc2ccccc2[nH]1	4.2	10.2	7.5	20.2	-27.2
CCN(CC)S(=O)(=O)c1cccc(N=Nc2sc(N)nc2C)c1	2.4	-0.7	5.2	6.5	1.5
O=C(Nc1ccc2c(c1)OCCO2)N1CCN(c2ccccc2)CC1	-25.5	17.9	.	20.2	17.8
C/C(=C\c1ccccc1)C(=O)NCc1ccco1	.	32.2*	31.2	.	6.0
Cc1ccc(C(=O)NCCn2ccc3ccccc32)cc1[N+](=O)[O-]	.	0.3	15.7	.	2.9
O=C(Nc1cccnc1Cl)c1ccc(Cl)cc1	10.3	10.1	48.8	?	-157.6
O=C(c1ccc(-c2ccccc2Cl)o1)N1CCC1	.	19.7	?	84.2*	-24.1
C[C@@H]1CN([C@H](C)CO)C(=O)c2cccc(NS(=O)(=O)c3ccc(F)cc3)c2O[C@H]1CN(C)CC1CCCCC1	51.5[16.7 µM]	.	.	4.2	.
CCCSc1nc2sc3c(c2c(=O)[nH]1)CC(C)CC3 (centres undefined)	-0.3	3.5	0.5	.	10.3
COc1cccc(NC(=O)C[C@@H]2CC[C@@H]3[C@H](COc4ccc(NC(C)=O)cc4C(=O)N3C)O2)c1	4.4[16.7 µM]	.	.	3.0	-1.1[16.7 µM]
Cc1nn(C)c(C(=O)N/N=C/c2ccc(Br)cc2)c1Cl	-1.7	-0.6	15.1	9.5	5.6
O=C1Nc2ccc(S(=O)(=O)NCCC3=CCCCC3)c3cccc1c23	116.7*	.	-9.6	-7.1	.
COc1ccc2[nH]c3c(c2c1)CCn1c-3nc2ccccc2c1=O	-0.9	40.8*	28.2	-13.7	.
Cc1ccc2oc(=O)c(/C=C(\O)c3cccs3)nc2c1	.	35.2*	.	.	-26.7
Cc1ccc(NC(=O)c2nnn(CC(=O)Nc3ccc4c(c3)OCO4)c2N)cc1C	.	2.1	5.9	18.5	-3.8
Cc1ccc(S(=O)(=O)Nc2cc3c4c(c2)C(C)C(=O)N4CCC3)cc1 (centres undefined)	-6.8	1.1	7.0	.	10.6
COCCn1c(C)cc(C(=O)CSc2nnc(C)s2)c1C	-7.8	-18.7	-65.8	.	63.0*
Cc1c(C(=O)Nc2cc(F)cc(F)c2)cnn1-c1ccccc1	-12.5	57.3*	121.1*	?	-107.8
